This note sets out measurements from PubChem BioAssay (NCI).

Test [1] can be described thus: NCI Yeast Anticancer Drug Screen. Data for the rad50 strain (AID 155).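 Further: 0% = growth of vehicle-only cultures of the same strain.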 As to conditions: S. cerevisiae rad50 strain growth inhibition, hits give high values. Summed up:
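A DNA repair-deficient yeast mutant serves as the test organism; compound-induced growth inhibition is calculated against vehicle-treated cells.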

The nature of test [2]: NCI Yeast Anticancer Drug Screen. Data for the mec2-1 strain (AID 157). As to conditions: S. cerevisiae mec2-1 strain, hits give high values. In a few lines: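 Vehicle-treated cultures served as reference for growth inhibition of compound-exposed mec2-1 yeast.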
Test [3] in a line: NCI Yeast Anticancer Drug Screen. Data for the sgs1 mgt1 strain (AID 161).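 Further: 0% = growth of cultures given vehicle only.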 As to conditions: S. cerevisiae sgs1 mgt1 strain, hits give high values. In a few lines:
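Read-out: growth inhibition vs vehicle controls. Cells: mutant yeast strain deficient in DNA damage repair.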

Test [4] in a line: NCI Yeast Anticancer Drug Screen. Data for the cln2 rad14 strain (AID 165).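 Further: 0% = growth equal to vehicle treated cultures.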 As to conditions: S. cerevisiae cln2 rad14 strain, hits give high values. Summed up:
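Each compound was tested on cln2 rad14 yeast. Inhibition of growth was calculated against vehicle-exposed controls.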

A short description of test [5]: NCI Yeast Anticancer Drug Screen. Data for the bub3 strain (AID 167). As to conditions: S. cerevisiae bub3 mutant strain, hits give high values. Summed up: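 Inhibition values come from growth of compound-treated mutant yeast normalised to vehicle-treated controls.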
Test [6] can be described thus: NCI Yeast Anticancer Drug Screen. Data for the mlh1 rad18 strain (AID 175). As to conditions: S. cerevisiae mlh1 rad18 strain growth inhibition, hits give high values. In a few lines: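 Vehicle-treated cultures served as the reference for growth inhibition in a yeast strain carrying DNA damage repair alterations exposed to each compound.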
Where [7] appears, read: at 5.0 µM (retest, dose inferred, filed as 0.5).
Where [8] appears, read: at 50.0 µM (retest, dose inferred, filed as 5.0).

Compounds without any hit were thinned out: in the full panel of roughly 79,000, 15% have a hit. Unmarked numbers belong to inactive results. The source made the active and inactive calls. No stated cut-off is given here; in the data, active means growth inhibition above about 70%; inactive means the rest.

As to `O=c1oc2ccccc2c(O)c1/C=N/C(=S)NCCc1ccccc1`, the growth inhibition in test [1] (setting [7]) is 29%; in test [1] (setting [8]) it was 88% (active); in test [1] (at 50.0 µM) it was -11.6%; in test [2] (setting [7]), 30%; in test [2] (setting [8]), 95% (active); in test [2] (at 50.0 µM), -22.4%. In addition, the growth inhibition in test [3] (setting [7]) is 32%; in test [3] (setting [8]), 92% (active); in test [3] (at 50.0 µM), -6.05%; in test [4] (setting [7]), 26%; in test [4] (setting [8]), 40%; in test [4] (at 50.0 µM) it was -27.8%. Also, the growth inhibition in test [5] (setting [7]) was 44%; in test [5] (setting [8]), 96% (active); in test [5] (at 50.0 µM), -10.2%; in test [6] (setting [7]) it was 32%; in test [6] (setting [8]), 93% (active); in test [6] (at 50.0 µM), -5.75%.
`CCO[Si](CC)(OCC)OCC`: the growth inhibition was -3% in test [1] (setting [7]); 2% in test [1] (setting [8]); 27.1% in test [1] (at 50.0 µM); -6% in test [2] (setting [7]); -3% in test [2] (setting [8]); 4.4% in test [2] (at 50.0 µM). In addition, the growth inhibition in test [3] (setting [7]) is 4%; in test [3] (setting [8]) it was 3%; in test [3] (at 50.0 µM), -12.2%; in test [4] (setting [7]), 0%; in test [4] (setting [8]), 3%; in test [4] (at 50.0 µM), 81.1% (active). The growth inhibition in test [5] (setting [7]) was -3%; in test [5] (setting [8]), 6%; in test [5] (at 50.0 µM), -6%; in test [6] (setting [7]), -2%; in test [6] (setting [8]), 3%; in test [6] (at 50.0 µM), 31.8%.
With `O=C1/C(=C/N2CCN(c3ccccc3)CC2)Cc2c(Cl)cccc21`, the growth inhibition in test [1] (setting [7]) was 13%; in test [1] (setting [8]) it was -2%; in test [1] (at 50.0 µM), 77.3% (active); in test [2] (setting [7]), 7%; in test [2] (setting [8]), 91% (active); in test [2] (at 50.0 µM) it was 98.2% (active). Further, the growth inhibition was 7% in test [3] (setting [7]); 4% in test [3] (setting [8]); 64.3% in test [3] (at 50.0 µM); 64% in test [4] (setting [7]); 35% in test [4] (setting [8]); 93.8% (active) in test [4] (at 50.0 µM). The growth inhibition in test [5] (setting [7]) was -9%; in test [5] (setting [8]), 33%; in test [5] (at 50.0 µM), 94.3% (active); in test [6] (setting [7]), 6%; in test [6] (setting [8]), 41%; in test [6] (at 50.0 µM), 98.2% (active).
As to `CSc1nc(COC(=O)NC(C)C)c(COC(=O)NC(C)C)n1-c1ccccc1`, the growth inhibition in test [1] (setting [7]) is -12%; in test [1] (setting [8]) it was 11%; in test [1] (at 50.0 µM) it was -17.1%; in test [2] (setting [7]), 23%; in test [2] (setting [8]), 11%; in test [2] (at 50.0 µM) it was 4.2%. Also, the growth inhibition in test [3] (setting [7]) is -19%; in test [3] (setting [8]), -6%; in test [3] (at 50.0 µM), -6.15%; in test [4] (setting [7]) it was 13%; in test [4] (setting [8]), 4%; in test [4] (at 50.0 µM) it was 53.1%. Moreover, the growth inhibition is 8% in test [5] (setting [7]); 22% in test [5] (setting [8]); -12.7% in test [5] (at 50.0 µM); -1% in test [6] (setting [7]); -6% in test [6] (setting [8]); 18.9% in test [6] (at 50.0 µM).
For the compound `COc1ccc2nc3cc(Cl)ccc3c(NCCCN(Cc3cc(OC)c(OC)c(OC)c3)Cc3cc(OC)c(OC)c(OC)c3)c2c1`, the growth inhibition in test [1] (setting [7]) was 45%; in test [1] (setting [8]), 72% (active); in test [1] (at 50.0 µM) it was 62.4%; in test [2] (setting [7]), 29%; in test [2] (setting [8]), 58%; in test [2] (at 50.0 µM), 34.6%. The growth inhibition in test [3] (setting [7]) is 38%; in test [3] (setting [8]), 62%; in test [3] (at 50.0 µM), 45.6%; in test [4] (setting [7]), 32%; in test [4] (setting [8]) it was 43%; in test [4] (at 50.0 µM), 33.4%. The growth inhibition in test [5] (setting [7]) was 37%; in test [5] (setting [8]) it was 83% (active); in test [5] (at 50.0 µM), 56.6%; in test [6] (setting [7]) it was 48%; in test [6] (setting [8]), 80% (active); in test [6] (at 50.0 µM) it was 73.5% (active).
Regarding `CC1Cc2cc(O)c(O)cc2-c2cc(O)c(O)cc2CC1C` (configuration not stated), the growth inhibition in test [1] (setting [7]) is -6%; in test [1] (setting [8]) it was 86% (active); in test [1] (at 50.0 µM), 72.1% (active); in test [2] (setting [7]), -11%; in test [2] (setting [8]) it was 89% (active); in test [2] (at 50.0 µM) it was 83.8% (active). Also, the growth inhibition in test [3] (setting [7]) was -9%; in test [3] (setting [8]), 75% (active); in test [3] (at 50.0 µM) it was 80.7% (active); in test [4] (setting [7]), 7%; in test [4] (setting [8]), 85% (active); in test [4] (at 50.0 µM), 83.4% (active). The growth inhibition in test [5] (setting [7]) was -30%; in test [5] (setting [8]) it was 93% (active); in test [5] (at 50.0 µM) it was 79.4% (active); in test [6] (setting [7]), -8%; in test [6] (setting [8]), 93% (active); in test [6] (at 50.0 µM), 83.7% (active).
As for `CC(=O)O[C@@H]1CC(C)C2CC2C2=C(C(O)OC2O)[C@@H]1C(C)CCC=C(C)C` (some centres not stated), the growth inhibition in test [1] (setting [7]) is 19%; in test [1] (setting [8]) it was 98% (active); in test [1] (at 50.0 µM), 91.9% (active); in test [2] (setting [7]), 92% (active); in test [2] (setting [8]), 99% (active); in test [2] (at 50.0 µM), 93.7% (active). For the same compound, the growth inhibition was 25% in test [3] (setting [7]); 98% (active) in test [3] (setting [8]); 93% (active) in test [3] (at 50.0 µM); 86% (active) in test [4] (setting [7]); 98% (active) in test [4] (setting [8]); 90% (active) in test [4] (at 50.0 µM). For the same compound, the growth inhibition was 99% (active) in test [5] (setting [7]); 98% (active) in test [5] (setting [8]); 92.4% (active) in test [5] (at 50.0 µM); 78% (active) in test [6] (setting [7]); 98% (active) in test [6] (setting [8]); 91.5% (active) in test [6] (at 50.0 µM).
As for `O=C(O)C(Cc1ccc(O)cc1)NC(=O)N(c1ccccc1)c1ccccc1` (configuration not stated), the growth inhibition in test [1] (setting [7]) is 0%; in test [1] (setting [8]), 38%; in test [1] (at 50.0 µM), 17.2%; in test [2] (setting [7]), -11%; in test [2] (setting [8]) it was 52%; in test [2] (at 50.0 µM), 25.1%. For the same compound, the growth inhibition in test [3] (setting [7]) is -205%; in test [3] (setting [8]), 79% (active); in test [3] (at 50.0 µM), 30.8%; in test [4] (setting [7]), 3%; in test [4] (setting [8]) it was 39%; in test [4] (at 50.0 µM) it was 61.6%. In addition, the growth inhibition in test [5] (setting [7]) is 2%; in test [5] (setting [8]), 28%; in test [5] (at 50.0 µM) it was 19%; in test [6] (setting [7]), -4%; in test [6] (setting [8]) it was 74% (active); in test [6] (at 50.0 µM), 28.5%.
Regarding `O=C(O)c1cc(C(=O)O)c(C(=O)O)cc1C(=O)O.[NH-]C1CCCC1.[NH-]C1CCCC1.[NH-]C1CCCC1.[NH-]C1CCCC1.[Pt+2].[Pt+2]`, the growth inhibition is 4% in test [1] (setting [7]); 99% (active) in test [1] (setting [8]); 99.5% (active) in test [1] (at 50.0 µM); 10% in test [2] (setting [7]); 100% (active) in test [2] (setting [8]); 99.6% (active) in test [2] (at 50.0 µM). For the same compound, the growth inhibition in test [3] (setting [7]) was 15%; in test [3] (setting [8]), 99% (active); in test [3] (at 50.0 µM), 99.5% (active); in test [4] (setting [7]), 0%; in test [4] (setting [8]) it was 99% (active); in test [4] (at 50.0 µM) it was 99% (active). Further, the growth inhibition is -1% in test [5] (setting [7]); 99% (active) in test [5] (setting [8]); 99% (active) in test [5] (at 50.0 µM); 16% in test [6] (setting [7]); 99% (active) in test [6] (setting [8]); 99% (active) in test [6] (at 50.0 µM).
